# An excerpt weighted towards active compounds, which were near 18% of everything screened.
# TDP1 cell CPT: growth inhibition of DT40 Tdp1-/-;hTDP1 cells with camptothecin (screen for TDP1 inhibitors); chicken DT40 Tdp1-/-;hTDP1 cells + 20 nM CPT, ATP luminescence, 48 h; Potency, µM (doses to about 46.2 µM), inactives show top-dose activity change, negative = growth inhibition, most hits filed as inhibitors; 420,000 tested, 12% active; AID 686979; note: potency is the fitted concentration of half-maximal effect; nearly all actives have a fitted effect of over 55% in size
#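 Chicken DT40 Tdp1-/- cells complemented with human TDP1, 400 cells/well, exposed to compounds plus 20 nM camptothecin for at least 48 h at 37 C; viability read as ATP content by CellTiter-Glo luminescence.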
# CtBP-E1A blk: blocks the CtBP interaction with E1A; activity change, % (no concentration beside the values); AID 651724; 340,000 tested, 0.49% active; AlphaScreen GST-E1A/His-CtBP binding, 1536-well; stronger effect = lower value; in the data active = activity change below about -65%; inconclusive = mostly about -30% to -63%
#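 Steps: dispense buffer (Tris pH 8.0, NaCl 300 mM, TCEP 1 mM, BSA, Tween 20); add 5X protein mix (GST-E1A, His-CtBP, 125 nM each); pin 23 nL compound; 2 h at 37 °C, dark; add 5X beads (50 ug/mL); 1 h; read.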
# Six1-Eya2 blk: inhibitors of human Six1/Eya2 interaction; Q15475+O00167; AlphaScreen GST-Six1/His-Eya2 binding, biochemical; stronger effect = lower value; activity change, % (test concentration not listed); 360,000 tested, 0.56% active; AID 651725; in the data active = activity change below about -65%; inconclusive = mostly about -30% to -63%
#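 Six1/Eya2 binding was read as AlphaScreen signal after compounds were pinned into GST-Six1 plus His-tagged Eya2 (5X stock 250/500 nM) in pH 8.0 Tris/NaCl/TCEP buffer, beads added, then incubated 1 h, 37 C, dark.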
# DT40 TDP1 no CPT: qHTS for Inhibitors of human tyrosyl-DNA phosphodiesterase 1 (TDP1): qHTS in cells in absence of CPT | DT40 Tdp1-/- hTDP1 cells, no CPT, ATP luminescence, 48 h | AID 686978, 2013 | Potency, µM (titrated, usually from 46.2 µM), inactives show at the highest dose activity change, negative = growth inhibition, usual class: inhibitors | 420,000 tested, 15% active; note: potency is the fitted concentration of half-maximal effect; nearly all actives have a fitted effect of over 55% in size
#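 No-CPT arm: Tdp1-/-;hTDP1 DT40 cells (400/well) plus compounds, incubated ≥48 hr at 37 °C. Readout CellTiter-Glo luminescence.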
# IL1B secr inh: blocks inflammasome-driven IL-1 beta release; activity change, % at 57.5 µM; 360,000 tested, 4.7% active; THP-1 LPS/ATP IL-1B secretion, AlphaLISA, 16 h; stronger effect = lower value; AID 743279; in the data active = activity change below about -50%; inconclusive = mostly about -30% to -49%
#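 THP-1 cells pretreated 1 hr with compounds (up to 57.5 uM final), then stimulated with LPS (250 ng/mL final) plus ATP (1.25 mM final); secreted IL-1B measured by AlphaLISA after 16 hr, decreased signal indicating inhibition.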
# TDP1 inh: TDP1 (human) enzyme inhibition; Q9NUW8; recombinant TDP1, AlphaScreen DNA substrate cleavage; Potency, µM (top dose mostly 130 µM), for the others: at the highest dose activity change, negative = inhibition, most hits filed as inhibitors; 350,000 tested, 0.28% active; note: potency is the fitted concentration of half-maximal effect; nearly all actives have a fitted effect of over 40% in size
# Target sequence (Q9NUW8 whole entry, looked up): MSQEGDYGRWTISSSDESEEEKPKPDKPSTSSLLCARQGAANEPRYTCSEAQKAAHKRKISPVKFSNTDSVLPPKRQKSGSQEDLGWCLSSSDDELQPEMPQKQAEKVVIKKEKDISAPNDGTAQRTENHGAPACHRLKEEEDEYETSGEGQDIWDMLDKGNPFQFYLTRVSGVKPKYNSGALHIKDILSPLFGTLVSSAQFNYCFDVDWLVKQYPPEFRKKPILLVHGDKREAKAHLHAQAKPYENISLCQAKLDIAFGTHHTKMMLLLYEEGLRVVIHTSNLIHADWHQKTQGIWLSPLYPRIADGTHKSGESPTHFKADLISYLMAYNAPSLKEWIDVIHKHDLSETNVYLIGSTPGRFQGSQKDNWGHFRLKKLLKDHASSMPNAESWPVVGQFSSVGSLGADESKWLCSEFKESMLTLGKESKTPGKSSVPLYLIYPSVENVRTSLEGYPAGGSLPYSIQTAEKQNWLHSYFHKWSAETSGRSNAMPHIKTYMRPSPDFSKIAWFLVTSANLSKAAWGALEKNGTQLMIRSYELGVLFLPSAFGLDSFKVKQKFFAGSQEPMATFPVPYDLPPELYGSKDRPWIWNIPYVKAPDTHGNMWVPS
#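 Here, a 5' biotin and 3' phosphotyrosine-FITC DNA oligonucleotide reports Tdp1 activity: intact substrate bridges AlphaScreen beads, while cleavage leaves a 3' phosphate and drops signal. All incubations at room temperature.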
# Starred values were filed as active, the others as inactive; ? = inconclusive; . = no result shown; [ ] = another dose, or the depositor's remark. Unless noted, calls come from the whole dose curve; as a rule, active = well fitted curve in the direction sought with a large enough effect; inconclusive = small, poorly fitted or top-dose-only effect, or another doubt; inactive = no such curve, though single readings can be large; an effect the other way counts as inactive or inconclusive. % is set by controls: 0 for no effect and ±100 for the full control effect.
SMILES,TDP1 cell CPT,CtBP-E1A blk,Six1-Eya2 blk,DT40 TDP1 no CPT,IL1B secr inh,TDP1 inh
Cc1ccc(NC(=O)CN(C)CC(=O)Nc2cccc(F)c2)cc1S(=O)(=O)N1CCCCCC1,?,1.6,1.8,?,-77.5*,-5.1%
CCc1ccc(NC(=S)N(CCOC)C2CCN(C(C)=O)CC2)cc1,-7.3%,.,0.9,-8.1%,-17.4,.
COc1ccc(NC(=O)c2ccc(Cl)nc2)cc1S(=O)(=O)N1CCCCC1,?,?,?,?,34.6,-8.2%
COc1ccc(N(C(=O)/C=C\C(=O)Nc2ccc(Cl)cc2)C(C(=O)NCc2ccco2)c2ccc(C)cc2)cc1 (configuration not stated),16.4µM*,.,.,18.4µM*,.,10.4%
CC(=O)c1cccc(NC(=O)CCc2nc3cccnc3n2Cc2cccs2)c1,?,.,.,-107.2%,.,6.4%
CCOC(=O)c1[nH]cnc1N=Nc1c(O)ccc2ccccc12,5.17µM*,-70.4*,-81.5*,5.8µM*,43.3,10.1%
Cc1nc2c(-c3ccccc3)c(C)nn2c(C)c1CCC(=O)NC(C)c1ccccc1 (configuration not stated),-24.8%,.,.,?,.,-3.5%
CCOC(=O)N1CCC(N(C(=O)Nc2ccc(CC)cc2)C(C)CC)CC1 (configuration not stated),?,13.4,5.0,23.1µM*,-8.0,2.1%
CCCCCNC(=O)c1cc2c(=O)n3ccccc3nc2n1C,?,.,.,?,.,-2.6%
COc1ccc2c(Sc3ccccc3)c(C(=O)NCc3ccc(OC(C)C)cc3)[nH]c2c1,?,.,.,?,.,11.4%
COc1cc2c(cc1OC)-c1c(OC)c(OC)cc3ccnc(c13)C2=O,4.11µM*,-71.3*,?,4.11µM*,?,11.9%[56.1 µM]
O=C(c1ccc(Cn2cc(Cl)cn2)cc1)N1CCN(c2ccccc2)CC1,-23.4%,0.0,-5.8,?,2.9,-1.0%
CC1CC(C)CN(C(=O)COC(=O)c2ccc3c(c2)C(=O)N(Cc2ccco2)C3=O)C1 (configuration not stated),-17.7%,-1.6,-0.2,5.4%,5.3,5.6%
CCOC(=O)N1CCC(=NNc2ccnc3cc(Cl)ccc23)CC1,-18.9%,-0.3,-13.6,?,18.6,8.1%
COc1ccc(N2C(=O)CSC2c2ccccc2[N+](=O)[O-])cc1 (configuration not stated),5.2%,-12.1,-10.0,-0.3%,14.1,1.8%
CC(=O)N(C)c1ccc(N=Nc2ccc3ncccc3c2)cc1,?,-11.3,-15.2,14.6µM*,?,.
COc1ccc(-c2nnc(SCC(=O)N3CCCC(C)C3)o2)c(OC)c1 (configuration not stated),?,1.2,0.7,?,-26.8,6.0%
COc1ccc(NC(=O)CSc2ncc3c(n2)-c2ccccc2N(C)S3(=O)=O)cc1Cl,?,.,.,?,.,2.6%
COc1ccc(OCCN(C)C(=O)c2cccc(S(=O)(=O)N(C)c3ccccc3)c2)cc1,11.6µM*,-3.0,-4.1,18.4µM*,?,1.7%
O=C(NCCn1cc(SCc2ccc(Cl)cc2)c2ccccc21)c1cccs1,?,.,.,?,.,-0.6%
N#C/C(=C\C1=C(N2CCOCC2)C(=C/c2cccc([N+](=O)[O-])c2)/CC1)C(=O)Nc1ccccc1F,9.2µM*,-7.7,-2.7,10.3µM*,0.0,10.3%
CN(C)CCCOC(=O)c1ccc(Cl)cc1,1.3%,1.8,3.9,1.1%,-7.8,5.2%
COc1ccc(/C=N/Nc2nc3ccccc3s2)cc1O,17.3%,1.5,-0.8,?,-86.6*,-1.1%
CC(=O)N(C)c1ccc(NC(=O)Nc2ccccc2C)cc1,-8.3%,0.0,13.9,-0.6%,15.9,0.0%
Cc1ccc(Sc2c(C#N)c(-c3ccccc3)nn2C)cc1,?,66.7,51.0,?,22.9,.
SMILES,TDP1 cell CPT,CtBP-E1A blk,Six1-Eya2 blk,DT40 TDP1 no CPT,IL1B secr inh,TDP1 inh
N#Cc1c(N2CCOCC2)nsc1-c1ccc(C(F)(F)F)cc1,?,-3.6,2.4,?,-18.2,7.6%
O=C(Cn1cnc([N+](=O)[O-])n1)N/N=C/c1ccc(O)cc1O,?,-96.2*,-91.8*,11.6µM*,149.8,2.7%
Cc1ccc(S(=O)(=O)N2CCN(C(=O)c3sccc3-c3ccccc3)CC2)cc1,?,3.9,-2.9,18.4µM*,0.0,3.7%
O=C(COC(=O)c1cnccn1)c1ccc(Cl)c([N+](=O)[O-])c1,?,-3.1,-15.4,?,-60.0*,.
C[C@H](CO)N1C[C@H](C)[C@@H](CN(C)S(C)(=O)=O)Oc2c(NC(=O)Nc3ccc(C(F)(F)F)cc3)cccc2C1=O,23.1µM*,-5.7,5.8,?,-2.2,1.1%
CC(=O)Nc1cc(-c2ccc(S(C)(=O)=O)cc2)cn2c(-c3ccc(F)cc3)cnc12,?,-6.1,-11.2,?,?,.
Nn1c(Cc2ccccc2F)nnc1SCC(=O)Nc1cccc(S(=O)(=O)NC2=NCCCCC2)c1,-16.2%,-1.9,-3.7,-20.5%,-0.1,-2.5%
Cc1cc(C)n(Cc2ccc(C(=O)Nc3cccc(Br)c3)o2)n1,-24.8%,-3.6,6.2,?,?,2.5%
COc1ccc(OC)c(C(=O)c2ccc(C(=O)Nc3ccc4ccccc4c3)cc2)c1,20.6µM*,6.4,1.5,18.4µM*,-7.3,4.2%
O=C(Nc1ccc(N2CCOCC2)c2nonc12)C1CCCC1,18.4µM*,-9.4,-20.2,25.9µM*,-20.6,6.1%
COc1cccc(C(=O)/C=C/Nc2ccc(S(=O)(=O)Nc3ccc(C(C)=O)cc3)cc2)c1,?,?,-24.0,16.4µM*,0.0,0.0%
CCn1c(SCC(=O)Nc2ccc(OC)cc2)nc2nc3c(cc2c1=O)COC(C)(C)C3,-20.9%,.,-0.9,?,0.0,2.6%
Cn1ncc(Cl)c(Oc2ccccc2)c1=O,-2.0%,10.9,2.9,2.7%,4.7,0.0%
O=C1CC(c2ccccc2)CC(O)=C1C=NCCc1ccccc1 (configuration not stated),-20.3%,5.4,-17.7,-20.0%,-18.4,-1.2%
